The chains are these.
B1: UACCCGA (DNA:RNA)
RNA: GGGAGACCGGAAUUCAGAUUGUCCUACCCGAUUAAAUCCCGUCGUAGCCACCA
DNA 1: CAATCTGAATTCCGGTCTCCC
DNA 2: TGGTGGCTACGACGGGATT
B2: GGUCCCA (DNA:RNA)
RNA: B1 RNA with U25G, A26G, C27U, G30C
DNA 1: CAATCTGAATTCCGGTCTCCC
DNA 2: TGGTGGCTACGACGGGATT
B3: GGAGCAG (DNA:RNA)
RNA: B1 RNA with U25G, A26G, C27A, C28G, G30A, A31G
DNA 1: CAATCTGAATTCCGGTCTCCC
DNA 2: TGGTGGCTACGACGGGATT
B4: UUAAUGC (DNA:RNA)
RNA: B1 RNA with A26U, C27A, C28A, C29U, A31C
DNA 1: CAATCTGAATTCCGGTCTCCC
DNA 2: TGGTGGCTACGACGGGATT
B5: UGAAUGC (DNA:RNA)
RNA: B1 RNA with A26G, C27A, C28A, C29U, A31C
DNA 1: CAATCTGAATTCCGGTCTCCC
DNA 2: TGGTGGCTACGACGGGATT
B6: GGAAUGC (DNA:RNA)
RNA: B1 RNA with U25G, A26G, C27A, C28A, C29U, A31C
DNA 1: CAATCTGAATTCCGGTCTCCC
DNA 2: TGGTGGCTACGACGGGATT
B7: GAAUGCU (DNA:RNA)
RNA: B1 RNA with U25G, C27A, C28U, C29G, G30C, A31U
DNA 1: CAATCTGAATTCCGGTCTCCC
DNA 2: TGGTGGCTACGACGGGATT
B8: GUAAUGC (DNA:RNA)
RNA: B1 RNA with U25G, A26U, C27A, C28A, C29U, A31C
DNA 1: CAATCTGAATTCCGGTCTCCC
DNA 2: TGGTGGCTACGACGGGATT
B9: GAUGCUU (DNA:RNA)
RNA: B1 RNA with U25G, C27U, C28G, G30U, A31U
DNA 1: CAATCTGAATTCCGGTCTCCC
DNA 2: TGGTGGCTACGACGGGATT
B10: GAAAUGC (DNA:RNA)
RNA: B1 RNA with U25G, C27A, C28A, C29U, A31C
DNA 1: CAATCTGAATTCCGGTCTCCC
DNA 2: TGGTGGCTACGACGGGATT
B11: CGAAUGC (DNA:RNA)
RNA: B1 RNA with U25C, A26G, C27A, C28A, C29U, A31C
DNA 1: CAATCTGAATTCCGGTCTCCC
DNA 2: TGGTGGCTACGACGGGATT
B12: GCAAUGC (DNA:RNA)
RNA: B1 RNA with U25G, A26C, C27A, C28A, C29U, A31C
DNA 1: CAATCTGAATTCCGGTCTCCC
DNA 2: TGGTGGCTACGACGGGATT
B13: GAAUUGC (DNA:RNA)
RNA: B1 RNA with U25G, C27A, C28U, C29U, A31C
DNA 1: CAATCTGAATTCCGGTCTCCC
DNA 2: TGGTGGCTACGACGGGATT
B14: UAAAUGC (DNA:RNA)
RNA: B1 RNA with C27A, C28A, C29U, A31C
DNA 1: CAATCTGAATTCCGGTCTCCC
DNA 2: TGGTGGCTACGACGGGATT
B15: GAUUGCU (DNA:RNA)
RNA: B1 RNA with U25G, C27U, C28U, C29G, G30C, A31U
DNA 1: CAATCTGAATTCCGGTCTCCC
DNA 2: TGGTGGCTACGACGGGATT
B16: AUGCCGC (DNA:RNA)
RNA: B1 RNA with U25A, A26U, C27G, A31C
DNA 1: CAATCTGAATTCCGGTCTCCC
DNA 2: TGGTGGCTACGACGGGATT
B17: ACACGGC (DNA:RNA)
RNA: B1 RNA with U25A, A26C, C27A, C29G, A31C
DNA 1: CAATCTGAATTCCGGTCTCCC
DNA 2: TGGTGGCTACGACGGGATT
B18: UUUUCCC (DNA:RNA)
RNA: B1 RNA with A26U, C27U, C28U, G30C, A31C
DNA 1: CAATCTGAATTCCGGTCTCCC
DNA 2: TGGTGGCTACGACGGGATT
B19: GGGACUG (DNA:RNA)
RNA: B1 RNA with U25G, A26G, C27G, C28A, G30U, A31G
DNA 1: CAATCTGAATTCCGGTCTCCC
DNA 2: TGGTGGCTACGACGGGATT
B20: UCCAGUU (DNA:RNA)
RNA: B1 RNA with A26C, C28A, C29G, G30U, A31U
DNA 1: CAATCTGAATTCCGGTCTCCC
DNA 2: TGGTGGCTACGACGGGATT
B21: CGAUCAG (DNA:RNA)
RNA: B1 RNA with U25C, A26G, C27A, C28U, G30A, A31G
DNA 1: CAATCTGAATTCCGGTCTCCC
DNA 2: TGGTGGCTACGACGGGATT
B22: AUUGUAA (DNA:RNA)
RNA: B1 RNA with U25A, A26U, C27U, C28G, C29U, G30A
DNA 1: CAATCTGAATTCCGGTCTCCC
DNA 2: TGGTGGCTACGACGGGATT
B23: UUUGUUC (DNA:RNA)
RNA: B1 RNA with A26U, C27U, C28G, C29U, G30U, A31C
DNA 1: CAATCTGAATTCCGGTCTCCC
DNA 2: TGGTGGCTACGACGGGATT
B24: GCGCGAC (DNA:RNA)
RNA: B1 RNA with U25G, A26C, C27G, C29G, G30A, A31C
DNA 1: CAATCTGAATTCCGGTCTCCC
DNA 2: TGGTGGCTACGACGGGATT
B25: UUAAGCC (DNA:RNA)
RNA: B1 RNA with A26U, C27A, C28A, C29G, G30C, A31C
DNA 1: CAATCTGAATTCCGGTCTCCC
DNA 2: TGGTGGCTACGACGGGATT
B26: CCCGAUC (DNA:RNA)
RNA: B1 RNA with U25C, A26C, C28G, C29A, G30U, A31C
DNA 1: CAATCTGAATTCCGGTCTCCC
DNA 2: TGGTGGCTACGACGGGATT
B27: CUUCGGU (DNA:RNA)
RNA: B1 RNA with U25C, A26U, C27U, C29G, A31U
DNA 1: CAATCTGAATTCCGGTCTCCC
DNA 2: TGGTGGCTACGACGGGATT
B28: AAGGCAA (DNA:RNA)
RNA: B1 RNA with U25A, C27G, C28G, G30A
DNA 1: CAATCTGAATTCCGGTCTCCC
DNA 2: TGGTGGCTACGACGGGATT
B29: UGAAUGA (DNA:RNA)
RNA: B1 RNA with A26G, C27A, C28A, C29U
DNA 1: CAATCTGAATTCCGGTCTCCC
DNA 2: TGGTGGCTACGACGGGATT
B30: AGAUUGC (DNA:RNA)
RNA: B1 RNA with U25A, A26G, C27A, C28U, C29U, A31C
DNA 1: CAATCTGAATTCCGGTCTCCC
DNA 2: TGGTGGCTACGACGGGATT
B31: UGAUUGA (DNA:RNA)
RNA: B1 RNA with A26G, C27A, C28U, C29U
DNA 1: CAATCTGAATTCCGGTCTCCC
DNA 2: TGGTGGCTACGACGGGATT
B32: AAAAUGC (DNA:RNA)
RNA: B1 RNA with U25A, C27A, C28A, C29U, A31C
DNA 1: CAATCTGAATTCCGGTCTCCC
DNA 2: TGGTGGCTACGACGGGATT
B33: UGAUGAA (DNA:RNA)
RNA: B1 RNA with A26G, C27A, C28U, C29G, G30A
DNA 1: CAATCTGAATTCCGGTCTCCC
DNA 2: TGGTGGCTACGACGGGATT
B34: AGAAUGC (DNA:RNA)
RNA: B1 RNA with U25A, A26G, C27A, C28A, C29U, A31C
DNA 1: CAATCTGAATTCCGGTCTCCC
DNA 2: TGGTGGCTACGACGGGATT

Residue numbers refer to the chain shown, from its start. In all, about 16,000 sequences were measured (“ka relative to ugcaugu”: median about 0.096, highest 2% from about 0.35 on). Shown is part of a subset that was picked to be rich in the highest values.

The assay concerns the target T1, RBFOX1 RRM RbFoxmut (Fox-RRM*) (Homo sapiens, UniProt Q9NWB1 109-208, R118D;E147R;N151S;E152T).
T1 sequence: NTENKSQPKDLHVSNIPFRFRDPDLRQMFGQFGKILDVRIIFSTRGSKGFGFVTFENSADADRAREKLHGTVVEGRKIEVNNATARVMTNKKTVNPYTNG
In words: EMSA; HiTS-Eq, 1 nM pool, 10 min; buffer printed only for the single-RNA assays: 10 mM Tris pH 7.5, 150 mM NaCl, 3.4 mM EDTA, 0.001% NP-40, 30 C. Particulars: tags: His6 N-terminal (pET28a); label: 5' 32P. Summed up: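 Purified RbFox RRM (wild type or mutant) was equilibrated for 10 min in 50 µL with 1 nM of a 5′-radiolabelled pool of RNA with 7 randomized nucleotides, its flanks annealed to DNA oligonucleotides, across increasing protein concentrations. Free RNA was separated by 8% native PAGE, excised, reverse-transcribed, PCR-barcoded and sequenced on an Illumina HiSeq 2500. Relative association constants came from read-count changes of each variant against the control reaction, normalised to the cognate motif.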
Regarding B1, the binding signal is 0.066 KA relative to UGCAUGU. The same measure for B2: 0.0504 KA relative to UGCAUGU.

As to B3, the binding signal was 0.0829 KA relative to UGCAUGU. Take B4: the binding signal was 0.118 KA relative to UGCAUGU. For the molecule B5, the binding signal is 0.485 KA relative to UGCAUGU. The same measure for B6: 0.686 KA relative to UGCAUGU; for B7: 0.634 KA relative to UGCAUGU.

As to B8, the binding signal was 0.127 KA relative to UGCAUGU.

Take B9: the binding signal was 0.0831 KA relative to UGCAUGU. The result for B10 reads 0.072 KA relative to UGCAUGU; that for B11, 0.856 KA relative to UGCAUGU; that for B12, 0.0545 KA relative to UGCAUGU. The result for B13 reads 0.119 KA relative to UGCAUGU. For B14, the binding signal is 0.0677 KA relative to UGCAUGU. The same measure for B15: 0.141 KA relative to UGCAUGU; for B16: 0.11 KA relative to UGCAUGU. The result for B17 reads 0.115 KA relative to UGCAUGU.

On to B18, for which the binding signal is 0.0312 KA relative to UGCAUGU. On to B19, for which the binding signal was 0.266 KA relative to UGCAUGU. For the molecule B20, the binding signal was 0.0717 KA relative to UGCAUGU. The result for B21 reads 0.0789 KA relative to UGCAUGU; that for B22, 0.154 KA relative to UGCAUGU.

For the molecule B23, the binding signal is 0.0935 KA relative to UGCAUGU. The same measure for B24: 0.0897 KA relative to UGCAUGU. The result for B25 reads 0.106 KA relative to UGCAUGU.

Take B26: the binding signal is 0.0576 KA relative to UGCAUGU. In the case of B27, the binding signal is 0.095 KA relative to UGCAUGU. The same measure for B28: 0.061 KA relative to UGCAUGU; for B29: 0.46 KA relative to UGCAUGU; for B30: 0.14 KA relative to UGCAUGU. With B31, the binding signal was 0.209 KA relative to UGCAUGU. The result for B32 reads 0.0633 KA relative to UGCAUGU; that for B33, 0.122 KA relative to UGCAUGU; that for B34, 0.408 KA relative to UGCAUGU.

For the origin of these results see article PMC9911399, “Two distinct binding modes provide the RNA-binding protein RbFox with extraordinary sequence specificity”.
